# Screens deposited in PubChem by National Center for Advancing Translational Sciences (NCATS).
# RE007 growth inh – less growth of the S. pombe RE007 Vpr strain; S. pombe RE007 Vpr strain, BacTiter-Glo ATP luminescence, 24 h; Potency, µM (doses to about 92.2 µM), inactives show at the top dose activity change, negative = less growth, actives largely listed as inhibitors; 0.21% of 360,000 active; AID 651644; active means well fitted falling curve with a large enough effect; inconclusive means small, poorly fitted or top-dose-only effect; inactive means no such curve, though single readings can be large or run the other way; further: nearly all actives have a fitted effect of over 50% in size
#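 Fission yeast strain RE007, carrying one chromosomally integrated HIV-1 vpr copy, was seeded at OD 0.01 in PMG+AL medium with 23 nL pinned compound. After 24 h at 30 °C and 99% humidity, viability was read by BacTiter-Glo luminescence.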
# TbPYK inhibitor – inhibitors of Trypanosoma brucei pyruvate kinase; Q57TT1; TbPYK enzyme, Kinase-Glo Plus ATP luminescence, 45 min; Potency, µM (highest dose often 76.8 µM), without a hit: at the highest dose activity, negative = inhibition, most hits filed as inhibitors; 0.12% of 410,000 active; further: nearly all actives have a fitted effect of over 50% in size
#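 Screened from lowest to highest concentration, compounds were pinned into TbPYK/substrate mixtures, and ADP (130 uM final) was added. Plates sat at room temperature for 45 min prior to Kinase-Glo Plus detection by luminescence.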
# Sm TGR block – S. mansoni TGR enzyme inhibition | Q962Y6 | purified TGR, DTNB reduction, TNB absorbance 405 nm | Potency, µM (series often up to 114 µM), without a hit: at the highest dose activity change, negative = inhibition, most hits filed as inhibitors | 3% of 360,000 active; further: nearly all actives have a fitted effect of over 60% in size
#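 First, TGR (20 nM dispensed) and NADPH were mixed with compound. Second, a 15 min room-temperature incubation followed. Third, further NADPH and then DTNB were added to start the reaction. Finally, TNB absorbance was monitored kinetically.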
# AMA1-RON2 inh – disrupts binding of P. falciparum AMA1 to RON2; Potency, µM (top dose mostly 58.2 µM), inactives show at the highest dose activity change, negative = inhibition, most hits filed as inhibitors; AlphaScreen AMA1-biotinylated RON2 peptide binding; 0.2% of 360,000 active;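 further: 0% = vehicle wells and -100% = peptide control; nearly all actives have a fitted effect of over 45% in size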
#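 AMA1 (3D7) with his tag at 25 nM final met compounds first, then biotinylated RON2 peptide at 25 nM; detection used donor plus acceptor beads, 10 µg/mL apiece, read by AlphaScreen after 30 min at room temperature.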
# LmPK inh – inhibitors of Leishmania mexicana pyruvate kinase; Q27686; purified LmPK, Kinase-Glo ATP luminescence, 1 h; Potency, µM (highest dose often 57.5 µM), for the others: top-dose activity change, negative = inhibition, most hits filed as inhibitors; 0.37% of 290,000 active
# Target sequence (Q27686 whole entry, looked up): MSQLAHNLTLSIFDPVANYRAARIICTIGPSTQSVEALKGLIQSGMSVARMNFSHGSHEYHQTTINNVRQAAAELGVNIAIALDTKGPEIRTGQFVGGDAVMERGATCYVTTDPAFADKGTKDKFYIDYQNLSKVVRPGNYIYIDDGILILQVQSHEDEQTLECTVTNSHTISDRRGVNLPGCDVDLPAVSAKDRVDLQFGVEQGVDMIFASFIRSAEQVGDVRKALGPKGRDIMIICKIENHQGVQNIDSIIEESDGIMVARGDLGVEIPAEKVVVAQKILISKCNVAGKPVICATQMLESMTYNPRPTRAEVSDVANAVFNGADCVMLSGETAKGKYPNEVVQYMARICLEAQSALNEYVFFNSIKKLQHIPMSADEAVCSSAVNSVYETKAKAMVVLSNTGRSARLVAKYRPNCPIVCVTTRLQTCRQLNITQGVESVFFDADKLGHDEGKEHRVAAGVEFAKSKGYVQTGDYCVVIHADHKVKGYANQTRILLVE
#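 Pyruvate kinase activity monitored as ATP production (luciferase luminescence). Conditions: 0.1 nM enzyme, 0.5 mM PEP, 0.1 mM ADP, 1 h, RT; normalized against uninhibited and no-enzyme wells.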
# * = called active by the depositor; ? = inconclusive; · = no result shown; [ ] = another dose, or the depositor's remark. Only some compounds are listed: those with a hit (about 3.2% of all), similar ones and a draw of the others. Unless noted, the call rests on the fitted dose curve; in most records, active means well fitted curve in the direction sought with a large enough effect; inconclusive means small, poorly fitted or top-dose-only effect, or another doubt; inactive means no such curve, though single readings can be large; an effect the other way counts as inactive or inconclusive. Unless noted, on the % scale 0 is the no-effect control and ±100 the full control effect; potency means the concentration at half of the fitted maximal effect.
SMILES,RE007 growth inh,TbPYK inhibitor,Sm TGR block,AMA1-RON2 inh,LmPK inh
Cc1ccc(C(=O)c2oc3ccccc3c2NC(=O)c2nc(S(C)(=O)=O)ncc2Cl)cc1F,·,0.1%,-13.2%,·,·
COCC1CCCN(C(=O)c2ccc3oc(CCCc4ccccc4)nc3c2)C1 (stereo not drawn),-8.2%,-3.7%,28.2µM*,-9.9%,-2.3%
Cc1ccccc1CNC(=O)c1ccc(NC(=O)c2nsc3ccccc23)cc1,·,-12.5%,25.1µM*,·,·
O=C(NCCCNC(=O)c1ccc(-c2cc(Cl)ccc2Cl)o1)c1cnccn1,-3.1%,-2.3%,-31.8%,3.4%,9.1%
Cc1cc2oc(C(=O)Nc3ccc(S(=O)(=O)N(C)c4ccccc4)cc3)cc(=O)c2cc1C,·,-10.0%,6.2%,·,·
COc1cccc(CNC(=O)CCCNC(=O)c2ccc(Cl)cc2)c1,-26.3%,-4.5%,22.4µM*,-3.7%,-8.1%
Cc1ccc(C(=O)Nc2c(C(=O)NCc3ccc(Cl)cc3)sc3nc(C)cc(C)c23)cc1,·,0.6%,-13.6%,·,·
COc1ccc(CN2CCNC(=O)C2CC(=O)NCc2ccc(C)s2)c(OC)c1 (stereo not drawn),15.6%,-4.7%,31.6µM*,11.6%,0.9%
CCc1ccccc1NC(=O)N1CCN(c2cc(-c3noc(C)n3)ccc2C)CC1,·,0.7%,10.5%,·,·
CC(=O)Nc1cccc2ncccc12,2.9%,0.8%,6.4%,-1.8%,-3.1%
COc1cc(OC)c2c(c1O)OC(c1ccccc1)CC2=O (stereo not drawn),-5.3%,-12.4%,50.1µM*,?,0.6%
O=C(CCl)N1CCN(S(=O)(=O)c2ccc3ccccc3c2)CC1,2.4%,0.8%,5.62µM*,-14.3%,-9.2%
Cc1ccc(NC(=O)CCC(=O)c2cccs2)cc1,-17.3%,0.0%,-2.6%,5.0%,-6.9%
O=C1CC(Cc2ccccc2)C(=O)N1Cc1ccco1 (stereo not drawn),-19.9%,-19.7%,15.8µM*,8.3%,11.9%
COc1cc(/C=N/N2C(=O)CSC2=S)ccc1O,1.5%,-5.3%,5.62µM*,21.1%,-2.4%
O=C1CCC/C1=C\c1ccccc1,-15.3%,3.2%,44.7µM*,-6.2%,7.6%
CCOc1ccc(-c2nnc3ccc(SCC(=O)NCc4ccco4)nn23)cc1,3.6%,-8.0%,14.8%,-5.0%,-3.3%
CCOc1ccc(N=Nc2c(=O)[nH]n3c(=O)cc(C)[nH]c23)cc1,?,-12.3%,0.0%,-0.7%,14.1µM*
CC(C)(C)c1cc(C(c2cccnc2)N2CCN(CCO)CC2)cc(C(C)(C)C)c1O (stereo not drawn),?,?,0.447µM*,?,-0.1%
CC(C)OC(=O)c1ccccc1C(=O)c1ccc(N)c([N+](=O)[O-])c1,-5.2%,6.2%,·,-14.0%,0.0%
CCCS(=O)(=O)c1ncc(Cl)c(C(=O)Nc2ccc(S(=O)(=O)Nc3ncccn3)cc2)n1,4.2%,-12.6%,12.6µM*,6.2%,2.2%
O=[N+]([O-])c1ccc(Cl)c(C2Nc3cccc4cccc(c34)N2)c1,-23.1%,0.0%,-26.3%,-26.8%,4.2%
CCC1CN(C)C2Cc3c([nH]c4ccccc34)C(=O)CC1C2C(=O)OC (stereo not drawn),-16.4%,-0.2%,44.7µM*,0.5%,5.2%
CC(=O)Nc1ccccc1-c1nc2ccccc2n(CC(=O)c2ccc(C)c(C)c2)c1=O,·,4.3%,-17.0%,·,·
COc1ccc(NC(=O)c2cnc3sc(N4CCOCC4)nn3c2=O)c(OC)c1,·,-5.9%,5.8%,·,·
SMILES,RE007 growth inh,TbPYK inhibitor,Sm TGR block,AMA1-RON2 inh,LmPK inh
CCN(CC)C(=O)CS(=O)(=O)CC(=O)Nc1cc(OCCOC)c(Cl)cc1Cl,-1.3%,8.0%,35.5µM*,8.5%,3.2%
O=S(=O)(c1ccccc1)c1nc(-c2cccs2)oc1NCCCn1ccnc1,6.2%,-19.0%,?,-13.0%,-3.4%
O=C1CC(N2CCN(C(c3ccccc3)c3ccccc3)CC2)C(=O)N1Cc1ccc(N2CCCC2=O)cc1 (stereo not drawn),-21.7%[3.69 µM],·,-9.3%,11.1%,-2.2%
O=C(O)c1ccc(NC(=S)NC(=O)c2cccnc2)cc1,-8.0%,-20.6%,35.5µM*,2.3%,0.8%
Cc1ccccc1OCC(=O)OCc1cc(=O)n2nc(C3CCCCC3)sc2n1,·,0.1%,-1.1%,·,·
CC#CCN1c2ccccc2[C@]23C[C@@H](C(=O)OC)N(C(=O)c4cccs4)C2=NC(C(=O)OC)=C(C(=O)OC)[C@H]13,·,·,·,·,4.1%[11.5 µM]
Cc1ccc(-c2nc(CS(=O)(=O)CC(=O)NC3CCCCC3C)c(C)o2)cc1 (stereo not drawn),17.1%,-7.1%,35.5µM*,-2.4%,1.0%
